Experimental data: the supplement of paper PMC6555819

System: VDR:RXRa (NR concentration 270 nM, RXRa partner concentration 90 nM)
Assay: PBM binding z-score (relative to random genomic background probes); higher = stronger binding; sequences stand for … in GC…GCGATTGACAGCGTAGAATGAAGG
Method: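 Protein-binding microarray (Agilent 4x180K custom design, double-stranded 60-nt probes: 5' GC cap, 34-nt variable region, 24-nt constant primer region; full probe sequence given). Purified or IVT nuclear receptor:RXRα heterodimers (3:1 NR:RXRα, mostly 270:90 nM) or homodimers were incubated for 1 h in PBS with 2% milk and no ligand, then detected with Alexa488 antibodies. Fluorescence from o1-orientation probes (~5 replicates averaged) was converted to z-scores against 500 random hg19 background probes. Variable regions are seed direct-repeat (DR0–DR5) sites, all their single-nucleotide variants and half-site ablations.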

| Sequence | PBM binding z-score |
| --- | --- |
| AGAATGATGTTATACGTAGATCAGGGAAGAAAGT | -0.209 |
| TCATATAGGTAATACAGGTAAAAGTCGGCATCTA | 1.24 |
| CCTTACGGGTCAAGGTTATAGCGCGGGTGGTACG | 3.22 |
| CCAGACAGGTGAAAGTTAACTCAGTCTGGTACGC | 0.0177 |
| GTACCATGGTGAATAGGTCGTTGATGAGTAGGCG | -0.0102 |
| TGAATGACGTTATAAGATCAGGGAACGTTGCAAA | 0.104 |
| ACTAGCAGACCAAGGGTCACTCAAGATTAGTCCG | 2.58 |
| TCTCGGAGGACACGAAGGTCAGAACTTTCCAGAG | 2.18 |
| CCGACTGGGGCAGGGTTACCATAACGCACAGCCA | 0.216 |
| TGTCAAACTTCAAAGGTAACGTAAGTATCCACAC | 0.41 |
| CGAACTAGGTCATTGACAGGAGAGTGAATAGTAA | 1.62 |
| GCTAGTTGGTCAGTAAAAAGTCACACACCGGTCG | 0.0507 |
| ATCTCTCGGTAACCAAGTTCAGTGAATGCCGAAC | 2.72 |
| GCTAGGAGGCCATTTGGGTCACTCAATGACGGGC | 1.83 |
| TCTGCTAGGTCAACGATGGTAAGCTAATCTGCTA | 1.82 |
| ACTAGCAGGTCAAGTTTGGGTCACTCAAACAAAG | 4.68 |
| GGTACGAGGGCAAGTTGATAGCAGAGTTTGATGG | 1.11 |
| CCGACTGGGGCAAAGGTTGCCATACTCAGTACGA | 0.133 |
| TAGCTTAGGTCATTGGGCCAGTATAGTACGCATC | 2.4 |
| CCTCGCAGGCCAATCTGGGTCACTCAAGGCTTGA | 0.596 |

| Sequence | PBM binding z-score |
| --- | --- |
| AGTCAAAGTTCATCTAGGTAACGCAAGATATGCT | 4.91 |
| ATACCAAGGTGAGCGTGAGGTCGTTGATACTAAC | 3.32 |
| GCTAGTTGGTCAGTAAAAGGTCCCACACCGGTCG | -0.352 |
| AGAATGAGGTTTTACGTAGATCAGGGAAGAAAGT | -0.19 |
| TCTATTAGTTGATTAGGGCATCCGAAACAGCGGA | 0.719 |
| ATCGAAAGGTCGTGAGGTGAGTGTACAGAAAGGC | 3.63 |
| ACTAGCAGGCCAAGGGTCACTCTAGATTAGTCCG | 2.58 |
| ATCGAAAGGTCGAAGGTTAGTATACCCACCCGAA | 3.14 |
| CCTTACGGGTCACGAGGTTATGGCACGACGAGCG | 4.99 |
| CAAACTAAGTCACGAAAGGTCAAAGTCGAATGAC | 5.34 |
| GCTGCTAGGCCAACTGATGGTCAGCTAAAGCTCG | -0.87 |
| TTACCAAGGTGAAGGTCGTAGATCCCTCTGTAGA | 0.681 |
| TCTTGTAGATCAGAAGGTTAAGAAAGCTGGCCAA | 0.671 |
| TGAATGAGGTTATAAGCTCAGGGAACGTTGCAAA | 0.693 |
| CGAACTAGGTCCGAACAGGACAGTGAAGGATGAT | -0.576 |
| TCATGTAGGTAAAGGTGAAAGTCGAACGATATGA | 1.11 |
| TCAGACAGGTGAAGGTAACGCAGGTACGCAGTCG | 0.637 |
| TCATATAGCTAAACAGGTGAAAGTCCGTAAGTTA | 0.43 |
| CCTACTGGGCCATAAGGTCATTGATATCAACGTT | 3.71 |
| CCGAGTGGGTTATGGGGCATTCAGGCAACGGTGA | -0.199 |
